Screening data as filed in PubChem.
Hck Nef HTS – inhibitors of human Hck kinase activated by Nef | P08631 | Recombinant Hck-YEEI plus Nef, Z-Lyte FRET kinase assay | inhibition, % at 20 µM | 0.68% of 220,000 active;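 active = Hck-Nef kinase inhibition above about 50%, limit read from the data; inactive = inhibition below that limit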;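 note: 0% = DMSO with Hck plus Nef and 100% = Hck alone without Nef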
Target sequence (P08631 whole entry, looked up): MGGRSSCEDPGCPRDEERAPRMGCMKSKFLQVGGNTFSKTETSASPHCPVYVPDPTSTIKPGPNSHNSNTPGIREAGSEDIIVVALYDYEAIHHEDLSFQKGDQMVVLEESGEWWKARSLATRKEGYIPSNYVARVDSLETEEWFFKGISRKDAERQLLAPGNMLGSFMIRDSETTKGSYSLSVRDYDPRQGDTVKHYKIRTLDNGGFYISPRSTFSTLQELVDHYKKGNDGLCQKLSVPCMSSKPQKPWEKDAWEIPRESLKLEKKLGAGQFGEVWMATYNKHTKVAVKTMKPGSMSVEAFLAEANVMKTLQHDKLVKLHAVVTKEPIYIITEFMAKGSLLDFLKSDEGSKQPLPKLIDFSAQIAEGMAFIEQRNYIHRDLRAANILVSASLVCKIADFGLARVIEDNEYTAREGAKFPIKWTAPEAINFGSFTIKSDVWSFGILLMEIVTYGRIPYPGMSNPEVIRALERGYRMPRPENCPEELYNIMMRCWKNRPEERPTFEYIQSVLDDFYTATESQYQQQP
LYPLA2 counter – LYPLA2 (human) inhibition in PME1 counter-screen; O95372; recombinant LYPLA2, FP-Rh probe fluorescence polarization; inhibition, % at 5.9 µM; 0.38% of 320,000 active; AID 2177;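 active = inhibition above the screen-wide mean plus 3 SD, limit set per campaign, cut at about 26% in these data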;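 note: 0% = LYPLA2 with DMSO and 100% = wells lacking LYPLA2 enzyme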
p97 inhibitor – blocks human p97 ATPase activity; AID 1481; recombinant p97 ATPase, Kinase-Glo ATP luminescence, 3 h; P55072; 0.42% of 220,000 active; inhibition, % at 8 µM; in the data active = inhibition above about 15%;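 note: 0% = DMSO vehicle and 100% = wells lacking enzyme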
PREPL inh – inhibitors of human prolyl oligopeptidase-like enzyme PREPL; 0.68% of 320,000 active; recombinant PREPL, fluorescence polarization activity-based probe; inhibition, % at 5.96 µM; Q4J6C6; in the data active = inhibition above about 43%;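 note: 0% = enzyme with DMSO and 100% = wells lacking enzyme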
LYPLA1 counter – counter-screen for PME1 inhibitors: inhibitors of human LYPLA1. inhibition, % at 5.9 µM. recombinant LYPLA1, FP-Rh probe fluorescence polarization. 0.16% of 320,000 active. O75608;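 active = inhibition above the mean of all tested compounds plus 3 SD, set per campaign, cut at about 14% in these data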;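 note: inhibitors block serine hydrolase probe labeling of LYPLA1 so polarization falls; 0% = enzyme with DMSO and 100% = wells lacking LYPLA1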
Rin1 Abl inh – blocks binding of human Rin1 to Abl; 0.4% of 360,000 active; P00519+Q13671; inhibition, % at 7.35 µM; TR-FRET Rin1/Abl binding, biochemical; in the data active = inhibition above about 5%, passing the limit was not always enough
Hck-Nef confirm – Hck-Nef kinase inhibition, confirmation. shares compounds with Hck Nef HTS. Recombinant Hck-YEEI:Nef, Z-Lyte FRET kinase assay. calls only at 10 µM. 28% of 1,300 active. AID 463188;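 active = average inhibition of at least 50%, with Z-scores no higher than 3 in both the phospho-tyrosine peptide and fluorescence counterscreens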
Starred values were filed as active, the others as inactive; i = inactive; / = no result given; + = active, no number. Most compounds without a hit are left out; they make up all but 1.7% or so of the library.

SMILES	Hck Nef HTS	LYPLA2 counter	p97 inhibitor	PREPL inh	LYPLA1 counter	Rin1 Abl inh	Hck-Nef confirm
OC(c1ccccc1)c1ncc(-c2cccc(C(F)(F)F)c2)[nH]1 (stereo not given)	/	/	/	/	/	-1	/
Cc1ccc(-c2nc3ccccc3[nH]2)cc1NC(=O)c1sc2cc(Cl)ccc2c1Cl	73*	-48	4	8	-29	2	i
O=C(OCc1ccc(F)cc1)c1cc(S(=O)(=O)N2CCCCC2)ccc1N1CCOCC1	/	6	/	0	2	0	/
COc1ccc(/C=C(\C#N)C(=O)Nc2ccc3[nH]c(=O)[nH]c3c2)cc1	71*	3	4	15	1	-2	i
Cc1ccc(-c2csc3ncnc(Nc4ccc(C(=O)O)cc4)c23)cc1	55*	2	14	-1	-1	-6	i
CN(Cc1ccccc1)C(=O)COC(=O)CNS(=O)(=O)c1ccc2ccccc2c1	/	0	/	2	3	-5	/
O=C(C[n+]1ccccn1)c1ccccc1	/	-1	/	13	-6	1	/
C#CCOCCOCCOCCNc1nc(N2CCOCC2)nc(N2CCN(C(=O)[C@H](Cc3cc4ccccc4[nH]3)n3cc([C@@H](N)C(C)CC)nn3)CC2)n1 (stereo not given in full)	-3	0	2	24	-4	4	/
CCN(CC)C(=O)[C@H]1CC(CC(=O)NCC23CC4CC(CC(C4)C2)C3)C(=O)N2CCc3c([nH]c4ccccc34)[C@]12C (stereo not given in full)	/	/	/	23	/	-1	/
Cc1ccc(NC(=O)c2cc(-c3ccco3)nc3ccccc23)cc1S(=O)(=O)N1CCOCC1	69*	-10	10	-3	-11	3	+
Cc1ccc(NC(=O)CN2C(=O)N/C(=C/c3cc(C)n(-c4ccc(C(=O)O)cc4)c3C)C2=O)cc1	56*	/	7	/	/	5	i
CCc1ccc(OCC(=O)N2CC(C(N)=O)Oc3ccccc32)cc1 (stereo not given)	/	2	/	20	-1	-3	/
COc1cc(NC(=O)CSc2nc(=O)n(CCN3CCOCC3)c3c2CCCC3)cc(OC)c1	/	7	/	-7	1	5	/
COc1ccc(-c2cc(=O)c3c(O)c(OC)c(OC)c(OC)c3o2)cc1	/	/	/	/	/	1	/
COc1cccc(CN(C)C(=O)C2CSC3(C)CCC(=O)N23)c1OC (stereo not given)	/	4	/	1	1	0	/
COc1ccc2nc(C)cc(SCC(=O)Nc3c(C)cccc3C)c2c1	78*	3	1	-3	-2	-5	i
N=c1c2c(-c3ccccc3)c(-c3ccccc3)oc2ncn1CCN1CCOCC1	78*	-9	-4	-5	-4	1	+
CCOC(=O)c1c(C)[nH]c(C)c1C(=O)COC(=O)[C@@H](NC(=O)c1ccco1)C(C)C	/	/	/	1	/	-1	/
CCCNC(=O)c1cc(C2CCCCN2C(=O)c2ccc3ccccc3c2)on1 (stereo not given)	/	/	/	/	/	-4	/
COc1ccc(C2CC(c3ccccc3)=NN2c2ccc(S(N)(=O)=O)cc2)cc1OC (stereo not given)	74*	6	1	29	2	1	i
Cc1ccc(S(=O)(=O)Nc2ccc(N(C)C)cc2)cc1	85*	-2	0	38	-1	4	i
Cc1ccc2nc3nc(NCC4CCCO4)c(C(=O)NC4CCCC4)cc3c(=O)n2c1 (stereo not given)	164*	5	2	5	1	-4	/
COc1cc(/C=C2\SC(=O)N(Cc3ccc(Cl)cc3)C2=O)cc([N+](=O)[O-])c1O	51*	/	1	/	/	-2	i
O=C1C=CC(=O)c2c(O)c(CO)c(CO)c(O)c21	/	/	/	/	/	20*	/
Cc1cc(O)c(C(=O)/C=C/c2cccc([N+](=O)[O-])c2)c(=O)o1	108*	2	10	23	0	1	i
c1ccc(CCNc2nc(-c3cccnc3)cs2)cc1	8	2	2	49*	-1	-2	/
O=C(Oc1ccc(/C=N/Nc2ccccc2)cc1)c1ccccc1	-2	9	3	-3	0	-1	/
Cn1c(=O)[nH]c2c(c1=O)CCO2	/	/	/	/	/	1	/
